In the supplement of paper PMC3616981:
± gives the standard deviation of the averaged measurements.

Compound: CC(C)c1cccc(C(C)C)c1N1C(=O)c2ccc(O)cc2C1=O
Test: BioMAP readout fold decrease vs vehicle (vehicle/treated); higher = stronger decrease of the readout vs vehicle (values <1 mean increase)
Procedure: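 BioSeek BioMAP human primary cell (co-)culture systems (3C, 4H, LPS, SAg, BE3C, CASM3C, hDFCGF, KF3CT) treated with 5HPP-33 at 1.48, 4.44, 13.3 and 40 µM. Read-outs are protein levels by ELISA, proliferation and SRB total protein. Duplicate rows per assay are averaged as replicates. Tested in ToxCast Phase II for this study; exposure time not stated.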
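Also: Co-cultures of keratinocytes, bronchial epithelial and smooth muscle cells, fibroblasts, HUVECs and PBMCs under stimuli like LPS, TNF-α, IFN-γ, IL-1β, TGF-β or EGF, SRB reflecting cytotoxicity.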

Target | BioMAP readout fold decrease (1.48 µM) | BioMAP readout fold decrease (4.44 µM) | BioMAP readout fold decrease (13.3 µM) | BioMAP readout fold decrease (40 µM)
3C_Proliferation | 1.29 ± 0.074 | 3.56 ± 0.043 | 6.1 ± 0.28 | 7.03 ± 0.41
CASM3C_TissueFactor | 1.0008 ± 0.00028 | 1.023 ± 0.0054 | 1.04 ± 0.026 | 1.22 ± 0.015
CASM3C_HLADR | 0.895 ± 0.021 | 0.797 ± 0.061 | 1.41 ± 0.07 | 2.61 ± 0.45
3C_SRB | 0.983 ± 0.018 | 1.13 ± 0.012 | 1.46 ± 0.018 | 2.09 ± 0.16
LPS_SRB | 0.935 ± 0.012 | 1.032 ± 0.0086 | 1.277 ± 0.0063 | 1.87 ± 0.066
LPS_TNFa | 0.955 ± 0.077 | 0.923 ± 0.036 | 1.26 ± 0.13 | 1.56 ± 0.35
CASM3C_MCSF | 1.06 ± 0.033 | 1.14 ± 0.044 | 1.03 ± 0.035 | 2.01 ± 0.034
KF3CT_TGFb1 | 1.03 ± 0.011 | 1.044 ± 0.0031 | 1.11 ± 0.021 | 2.33 ± 0.15
SAg_CD38 | 1.01 ± 0.025 | 1.34 ± 0.061 | 2.26 ± 0.16 | 5.07 ± 0.81
SAg_MIG | 1.05 ± 0.017 | 1.04 ± 0.012 | 1.07 ± 0.034 | 7.73 ± 1.1
